Assay results reported in publication PMC12431657, “Discovery and mechanistic insights of dibenzoylmethane as a broad spectrum inhibitor of coronavirus” (PLOS Pathogens, 2025).
Structures can show the parent of a compound that is named as a salt. Where two headings read alike, the source gives them in different places. In all, about 3,300 compounds went through this assay and about 95 (3%) showed an effect of 50% or more. The list comes from a sample in which strong results are over-represented; it also holds similar structures and randomly drawn compounds.

Test system: HCoV-229E
Design: species or system Huh-7; HTS, protection from HCoV-229E induced cell death, luminescent cell viability (CellCounting-Lite 2.0), inhibition rate
Details: 24 h post infection, 1 h compound pre-incubation, 10 µM, inhibitor

Row | Structure (SMILES) | 229E Inhibition rate [%] | 229E Inhibition rate (229E Inhibition rate, 24 h) [%]
1 | CCC(C)(O)C(=O)O (stereo not shown) [2-Hydroxy-2-methylbutanoic acid] | 0 | –
2 | C[C@@H]1O[C@@H](OC[C@H]2O[C@@H](Oc3c(-c4ccc(O)cc4)oc4cc(O[C@@H]5O[C@@H](C)[C@H](O)[C@@H](O)[C@H]5O)cc(O)c4c3=O)[C@H](O)[C@@H](O)[C@H]2O)[C@H](O)[C@H](O)[C@H]1O [Robinin] | 8.6 | –
3 | COc1cc(O)c2c(=O)c(O[C@@H]3O[C@H](CO[C@@H]4O[C@@H](C)[C@H](O)[C@@H](O)[C@H]4O)[C@@H](O)[C@H](O)[C@H]3O)c(-c3ccc(OC)c(O)c3)oc2c1 [Ombuoside] | 41.9 | –
4 | C[C@@H]1O[C@@H](OC[C@H]2O[C@@H](Oc3c(-c4ccc(OCCO)c(OCCO)c4)oc4cc(OCCO)cc(O)c4c3=O)[C@H](O)[C@@H](O)[C@@H]2O)[C@H](O)[C@H](O)[C@H]1O [Troxerutin] | 50.2 | –
5 | O=C1CCNC(=O)N1 [Dihydrouracil] | 0 | –
6 | COc1c(O)cc2oc3cc4c(c(O)c3c(=O)c2c1CC=C(C)C)CCC(C)(C)O4 [3-Isomangostin] | 11.6 | –
7 | N[C@H](CS)C(=O)O [D-Cysteine] | 6.6 | –
8 | O=C(O)[C@@H](O)[C@H](O)[C@H](O)[C@@H](O)C(=O)O [Mucic acid] | 0 | –
9 | O=C[C@H](O)[C@@H](O)[C@H](O)[C@H](O)C(=O)O [D-Glucuronic acid] | 57.5 | –
10 | O=C[C@H](O)[C@@H](O)[C@@H](O)[C@H](O)C(=O)O [D-Galacturonic acid (hydrate)] | 6.7 | –
11 | CC(C)=CCc1c(O)cc2c(c1O)C(=O)C[C@@H](c1ccc(O)cc1)O2 [(2S)-6-Prenylnaringenin] | 22.5 | –
12 | CC[C@]12C=CCN3CC[C@]4(C(=C(C(=O)OC)C1)Nc1ccccc14)[C@@H]32 [Tabersonine] | 0 | –
13 | O=C(O)CCC(=O)OC[C@@H](NC(=O)C(Cl)Cl)[C@H](O)c1ccc([N+](=O)[O-])cc1 [Chloramphenicol succinate (sodium)] | 54 | –
14 | COC(=O)[C@]1(O)C[C@@H](O)[C@@H](O)[C@H](OC(=O)/C=C/c2ccc(O)c(O)c2)C1 [3-O-Caffeoylquinic acid methyl ester] | 24.2 | –
15 | COc1cc(C(=O)O)cc(OC)c1OC [3,4,5-Trimethoxybenzoic acid] | 11.2 | –
16 | COc1cc(CCC(=O)O)cc(OC)c1OC [3-(3,4,5-Trimethoxyphenyl)propanoic acid] | 55.1 | –
17 | COc1cc(CCC(=O)O)ccc1O [Dihydroferulic acid] | 28.8 | –
18 | C[C@H](CCC(=O)O)[C@H]1CC[C@H]2[C@@H]3[C@H](O)C[C@@H]4CC(=O)CC[C@]4(C)[C@H]3C[C@H](O)[C@]12C [3-Oxocholic acid] | 4.2 | –
19 | CC[C@H](CC[C@@H](C)[C@H]1CC[C@H]2[C@@H]3CC[C@H]4C[C@@H](O)CC[C@]4(C)[C@H]3CC[C@]12C)C(C)C [Stigmastanol] | 12.4 | –
20 | COc1cc2oc(-c3ccc(O)cc3)cc(=O)c2c(O)c1[C@@H]1O[C@H](CO)[C@@H](O)[C@H](O)[C@H]1O[C@@H]1O[C@H](CO)[C@@H](O)[C@H](O)[C@H]1O [Spinosin] | 16.9 | –
21 | O=c1cc(-c2ccc(O)cc2)oc2cc(O)c([C@@H]3O[C@H](CO)[C@@H](O)[C@H](O)[C@H]3O)c(O)c12 [Isovitexin] | 21 | –
22 | O=c1cc(-c2ccc(O)cc2)oc2cc(O)c([C@@H]3O[C@H](CO)[C@@H](O)[C@H](O)[C@H]3O[C@@H]3O[C@H](CO)[C@@H](O)[C@H](O)[C@H]3O)c(O)c12 [Meloside A] | 56.2 | –

Row | Structure (SMILES) | 229E Inhibition rate [%] | 229E Inhibition rate (229E Inhibition rate, 24 h) [%]
23 | O=c1cc(-c2ccc(O)c(O)c2)oc2c([C@@H]3O[C@H](CO)[C@@H](O)[C@H](O)[C@H]3O[C@H]3O[C@@H](CO)[C@@H](O)[C@@H](O)[C@@H]3O)c(O)cc(O)c12 [2"-O-beta-L-galactopyranosylorientin] | 6.8 | –
24 | O=c1cc(-c2ccc(O)c(O)c2)oc2cc(O[C@@H]3O[C@H](CO)[C@@H](O)[C@H](O)[C@H]3O)c(O)c(O)c12 [6-Hydroxyluteolin 7-glucoside] | 5.1 | –
25 | O=c1cc(-c2ccc(O)cc2)oc2cc(O)c([C@@H]3O[C@H](CO)[C@@H](O)[C@H](O)[C@H]3O[C@@H]3OC[C@H](O)[C@H](O)[C@H]3O)c(O)c12 [Isovitexin 2''-O-arabinoside] | 22.1 | –
26 | O=c1cc(-c2ccc(O)c(O)c2)oc2cc(O)c([C@@H]3O[C@H](CO)[C@@H](O)[C@H](O)[C@H]3O)c(O)c12 [Isoorientin] | 51.3 | –
27 | O=c1cc(-c2ccc(O)c(O)c2)oc2c([C@@H]3O[C@H](CO)[C@@H](O)[C@H](O)[C@H]3O)c(O)cc(O)c12 [Orientin] | 55 | –
28 | O=c1cc(-c2ccc(O)cc2)oc2c([C@@H]3O[C@H](CO)[C@@H](O[C@@H]4O[C@H](CO)[C@@H](O)[C@H](O)[C@H]4O)[C@H](O)[C@H]3O)c(O)cc(O)c12 [4”-O-Glucosylvitexin] | 19 | –
29 | O=C(O)[C@H](O)[C@@H](O)C(=O)O [L-Tartaric acid] | – | 17.2
30 | CCOC(=O)CC(C)O (stereo not shown) [Ethyl 3-hydroxybutyrate] | 11.8 | –
31 | CN1c2ccccc2C(=O)N2CCc3c([nH]c4ccccc34)C21 (racemic) [(±)-Evodiamine] | 18.7 | –
32 | CCCCC/C=C/C=C/C(=O)NCC(C)C [Pellitorine] | 14.2 | –
33 | O=C(O)c1ccccc1 [Benzoic acid] | 11.6 | –
34 | O=C(O)c1ccc(C(=O)O)cc1 [Terephthalic acid] | 10.1 | –
35 | O=C(O)c1ccncc1 [Isonicotinic acid] | 55 | –
36 | O=C(O)c1c(O)cccc1O [2,6-Dihydroxybenzoic acid] | 10.3 | –
37 | C=C(CO)C(=O)O[C@H]1CC(=C)[C@@H]2C[C@H](O)C(=C)[C@@H]2[C@H]2OC(=O)C(=C)[C@@H]21 [Cynaropicrin] | 8.5 | –
38 | O=C(O)CNC(=O)c1ccccc1 [Hippuric acid] | 8.9 | –
39 | Cc1ccccc1C(=O)NCC(=O)O [2-(2-Methylbenzamido)acetic acid] | 54.8 | –
40 | Cc1ccccc1C(=O)O [o-Toluic acid] | 0 | –
41 | CCOC(=O)/C=C/c1ccc(O)cc1 [p-Coumaric Acid Ethyl Ester] | 23 | –
42 | O=C1Cc2ccccc2N1 [Oxindole] | 15.9 | –
43 | O=C1C=CC[C@@H]2[C@H]3CCCN4CCC[C@@H](CN12)[C@@H]34 [Sophocarpine (monohydrate)] | – | 23.9
44 | COc1ccc(C2COc3cc(O)ccc3C2)c(O)c1OC (stereo not shown) [Isomucronulatol] | 9.8 | –

Row | Structure (SMILES) | 229E Inhibition rate [%] | 229E Inhibition rate (229E Inhibition rate, 24 h) [%]
45 | COc1ccc(C(=O)O)cc1 [p-Anisic acid] | 5.8 | –
46 | Oc1cc(O)c2c(c1)O[C@@H](c1cc(O)c(O)c(O)c1)[C@H](O)C2 [(-)-Gallocatechin] | 16.1 | –
47 | Oc1cc(O)c2c(c1)O[C@H](c1cc(O)c(O)c(O)c1)[C@@H](O)C2 [(+)-Gallocatechin] | 54.1 | –
48 | Oc1cc(O)c2c(c1)O[C@H](c1cc(O)c(O)c(O)c1)[C@H](O)C2 [(-)-Epigallocatechin] | 10.4 | –
49 | O=C(O)CC(O)(CC(=O)O)C(=O)O [Sodium citrate (dihydrate)] | – | 0
50 | CC(C)C1=Cc2ccc3c(c2C(=O)C1=O)CCCC3(C)C [Miltirone] | 4.2 | –
51 | O=C(O)Cc1cccc(O)c1 [3-Hydroxyphenylacetic acid] | 11 | –
52 | C=C1C[C@@]2(O)O[C@@]3(C[C@H]2C(C)C)[C@@H](C)CC[C@@H]13 [Curcumol] | 11.7 | –
53 | C=C1C[C@]2(O)O[C@@]3(CC2=C(C)C)[C@@H](C)CC[C@@H]13 [Isocurcumenol] | 10.7 | –
54 | CC1=C[C@]2(O)O[C@@]3(CC2=C(C)C)[C@@H](C)CC[C@@H]13 [Curcumenol] | 64.3 | –
55 | O=C1CCCCC1=O [1,2-Cyclohexanedione] | 20.8 | –
56 | C=C(C)C1CC=C(C)C(O)C1 (mixture of isomers) [Carveol] | 14.5 | –
57 | C[C@H]1CC[C@@H]2N(C1)C[C@H]1[C@@H]3C[C@H]4[C@@H](CC(=O)[C@H]5C[C@@H](O[C@@H]6O[C@H](CO)[C@@H](O)[C@H](O)[C@H]6O)CC[C@@]54C)[C@@H]3CC[C@@H]1[C@]2(C)O [Edpetiline] | 11.7 | –
58 | O[C@@H]1[C@@H](O)[C@H](OC/C=C/c2ccccc2)O[C@H](CO[C@@H]2OC[C@H](O)[C@H](O)[C@H]2O)[C@H]1O [Rosavin] | 56.6 | –
59 | COC(=O)c1ccccc1O[C@@H]1O[C@H](CO[C@@H]2OC[C@@H](O)[C@H](O)[C@H]2O)[C@@H](O)[C@H](O)[C@H]1O [Gaultherin] | 45.9 | –
60 | COc1ccc(C(C)=O)c(O[C@@H]2O[C@H](CO[C@@H]3OC[C@H](O)[C@H](O)[C@H]3O)[C@@H](O)[C@H](O)[C@H]2O)c1 [Apiopaeonoside] | 0 | –
61 | O=C1NCN(c2ccccc2)C12CCN(CCCOc1ccc(F)cc1)CC2 [Spiramide] | 51.4 | –
62 | O=C1c2cccc(O)c2C(=O)c2c(O)cccc21 [Danthron] | 0 | –
63 | O=C(O)c1cc(O)c2c(c1)C(=O)c1cccc(O)c1C2=O [Rhein] | 55.2 | –
64 | Cc1cc(O)c2c(c1)C(=O)c1cccc(O)c1C2=O [Chrysophanol] | 29.5 | –
